SMN2 splice up = enhancers of SMN2 splice variant expression; HEK293 SMN2-luciferase splicing reporter, luminescence, 30-36 h; Potency, µM (titrated, usually from 46.1 µM), without a hit: at the highest dose activity change, positive = activation, usual class: activators; 2.8% of 210,000 active; note: % of control where 0% means no effect; nearly all actives have a fitted effect of over 55% in size
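HEK293 cells carry an SMN2 […]–luciferase reporter in which exon 7 inclusion puts luciferase in frame. Cells were plated 10-12 h before compound addition, then incubated 30-36 h at 37C. ONE-Glo luminescence was read; sodium butyrate at 4.5 mM final served as control.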
ELG1 genotox = induces genotoxicity in HEK293T cells with luciferase-tagged ELG1; HEK293T ELG1-luciferase reporter, luminescence, 16 h; Potency, µM (highest dose often 46 µM), inactives show at the highest dose activity change, positive = activation, hits mostly activators; 1.3% of 330,000 active; AID 504466; note: % of control where 0% means no effect; nearly all actives have a fitted effect of over 60% in size
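Genotoxicity was scored as increased ELG1-luciferase reporter signal, measured by ONE-Glo luminescence (30 min, room temperature). Compound or vehicle exposure of the HEK293T reporter cells lasted 16 hr at 37°C.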
NPC1 promoter act = activates the NPC1 promoter; Huh7 NPC1 promoter luciferase reporter, 24 h; 2.4% of 320,000 active; Potency, µM (series often up to 9.22 µM), without a hit: top-dose activation, usual class: activators; note: % of control where 0% means no effect; nearly all actives have a fitted effect of over 60% in size
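Compounds in DMSO were transferred onto Huh7 NPC1-luciferase reporter cells pre-incubated 2 h; after 24 h at 37 °C, Amplite reagent was dispensed and luminescence recorded 10 min later.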
KinaseGlo FLuc = counter-screen: inhibitors of Kinase-Glo firefly luciferase. AID 1379. 0.28% of 200,000 active. Potency, µM (series often up to 38.3 µM), inactives show at the highest dose activity change, negative = inhibition, usual class: inhibitors. Kinase-Glo luciferase, ATP luminescence, 8 min. Q27757; note: % is set by controls: 0 for no effect and ±100 for the full control effect; nearly all actives have a fitted effect of over 60% in size
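Luminescence was the read-out, taken after 8-minute incubation at ambient temperature. Luciferase turned over luciferin with 10 uM ATP in imidazole pH 7.2 buffer containing KCl, MgCl2, Tween 20 and BSA.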
FLuc counter = counter-screen for miR-21 project: firefly luciferase inhibitors or activators; P08659; purified FLuc, Km substrates, luminescence inhibition; Potency, µM (top dose mostly 57.5 µM), for inactives: top-dose activity change, negative = inhibition, usual class: inhibitors; 6.9% of 360,000 active; AID 588342;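 note: plate controls were vehicle for no effect and reference inhibitor for full effect; nearly all actives have a fitted effect of over 55% in size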
Target sequence (P08659 whole entry, looked up): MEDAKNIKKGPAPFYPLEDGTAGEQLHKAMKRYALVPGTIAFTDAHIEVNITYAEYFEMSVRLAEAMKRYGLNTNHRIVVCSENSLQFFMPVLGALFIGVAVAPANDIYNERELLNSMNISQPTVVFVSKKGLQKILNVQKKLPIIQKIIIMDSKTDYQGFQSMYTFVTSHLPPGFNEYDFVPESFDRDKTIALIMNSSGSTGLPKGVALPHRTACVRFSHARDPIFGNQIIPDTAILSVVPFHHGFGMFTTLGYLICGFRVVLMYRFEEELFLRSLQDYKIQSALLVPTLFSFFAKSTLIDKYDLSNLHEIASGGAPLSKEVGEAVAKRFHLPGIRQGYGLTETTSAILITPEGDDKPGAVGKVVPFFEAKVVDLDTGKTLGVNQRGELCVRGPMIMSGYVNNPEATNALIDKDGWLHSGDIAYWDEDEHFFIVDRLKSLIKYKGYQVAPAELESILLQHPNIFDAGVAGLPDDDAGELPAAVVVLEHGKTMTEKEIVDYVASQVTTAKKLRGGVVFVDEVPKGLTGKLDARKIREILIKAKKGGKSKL
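Purified P. pyralis luciferase (10nM final) with 10uM D-luciferin and 10uM ATP (Km levels) in 50mM Tris acetate pH 7.5, 10mM Mg acetate, 0.01% Tween-20, 0.05% BSA; qHTS 6-point titration, ~60 µM downward; luminescence read.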
Rab9 prom act = activators of Rab9 promoter. Potency, µM (doses to about 9.22 µM), for the others: top-dose activation, negative = inhibition, actives largely listed as activators. 2.8% of 320,000 active. Huh7 Rab9 promoter-luciferase reporter, luminescence, 24 h. AID 485297; note: % of control where 0% means no effect; nearly all actives have a fitted effect of over 60% in size
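Rab9 promoter-driven luciferase in stably transfected Huh7 cells; 1500 cells/well rested 2 h, exposed to compound in DMSO for 24 h at 37 °C, 5% CO2. Luminescence read 10 min after adding luciferase reagent at ambient temperature.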
* hit, by the source's call; ? = inconclusive; . = not tested or not shown; [ ] = remark or other dose. Only some compounds are listed: those with a hit (about 7.5% of all), similar ones and a draw of the others. Calls come from the whole dose curve; as a rule, active = well fitted curve in the direction sought with a large enough effect; inconclusive = small, poorly fitted or top-dose-only effect, or another doubt; inactive = no such curve, though single readings can be large; an effect the other way counts as inactive or inconclusive. Potency is the fitted concentration of half-maximal effect.

SMILES	SMN2 splice up	ELG1 genotox	NPC1 promoter act	KinaseGlo FLuc	FLuc counter	Rab9 prom act
c1ccc(-n2ncc3c2ncn2nc(-c4ccco4)nc32)cc1	11.2µM*	1.64µM*	3.16µM*	-9.3%	0.849µM*	1.12µM*
O=C(CSc1nc2c([nH]c3ccccc32)c(=O)n1-c1cccc(Cl)c1)N1CCc2ccccc21	.	.	.	.	-1.4%	.
O=C(c1cc(-c2ccccc2)nc2ccccc12)N1CCN(c2ccccn2)CC1	-5.2%	-13.1%	0.1%	-0.9%	12µM*	-7.1%[1.84 µM]
Cc1ccc2oc(Nc3nc(-c4ccccc4)cc(=O)[nH]3)nc2c1	-14.8%	20.6µM*	20.4%	-3.2%	?	?
COc1ccc(CN2C(=O)N(c3ccc(F)cc3)C(=O)C2CC(=O)Nc2cc(OC)cc(OC)c2)cc1 (stereo unspecified)	.	.	.	.	-8.6%	.
O=C1/C(=C/c2cccs2)COc2ccccc21	-2.0%	?	-2.2%	?	1.35µM*	15.2%
c1ccc(CN=C2NN=C(c3cc4ccccc4o3)CS2)cc1	17.7%	1.4%	17.6%	5.4%	16.9µM*	18.0%
C[C@@H]1C[C@H](C)CN(S(=O)(=O)c2cc(Cl)c(Oc3ccc([N+](=O)[O-])cc3Cl)c(Cl)c2)C1	3.2%[9.22 µM]	.	.	-5.1%[7.66 µM]	.	.
Cc1cc(C)cc(OCC(=O)O/N=C(\N)c2ccccn2)c1	4.8%	?	-4.4%	-1.8%	?	-8.1%
O=C(Nc1nnc(COc2ccccc2)s1)c1ccco1	18.6%	5.1%	-2.3%	-1.3%	-12.8%	-4.6%
CCN(CC)c1ccc(C(=O)O)cc1	0.7%	1.8%	-0.4%	1.1%	4.5%	-3.9%
CC1CN(S(=O)(=O)c2ccc(C(=O)N(C)C3CCCCC3)cc2)CC(C)O1 (stereo unspecified)	.	-4.5%	.	.	.	.
Cc1ccc(NC(=O)CCSCCc2ccccn2)cc1	.	0.1%	-4.7%	.	3.1%	4.1%
CSc1ncccc1C(=O)Nc1nc2ccc(Oc3ccccc3)cc2s1	11.2%	-0.2%	-1.0%	-20.3%	23.9µM*	0.1%
Fc1ccccc1-n1ncc2c1ncn1nc(Cc3ccccc3)nc21	11.2µM*	.	.	.	6.01µM*	.
COc1nc(N)nc(NC23CC4CC(CC(C4)C2)C3)n1	27.6%	?	7.1%	-2.7%	5.36µM*	4.6%
CCCCn1c(N)c(N(CCC(C)C)C(=O)C2CCCN(C(=O)c3ccc(Cl)cc3)C2)c(=O)[nH]c1=O (stereo unspecified)	.	-0.3%	-5.3%	.	-0.9%	-0.1%
Cc1cc(NC(=O)C(C)C)ncc1NC(=O)c1ccccn1	12.6µM*	?	?	-3.3%	?	3.16µM*
Cc1cc(NC(=O)c2ccc(Cl)cc2)cc(C)c1OCC(=O)N1CCOCC1	.	9.5%	3.16µM*	.	1.69µM*	?
CC(C)(C)OC(=O)N1CCC(c2c(C(=O)NCCN3CCC(Cc4ccccc4)CC3)cnn2-c2ccccc2)CC1	.	.	.	.	-2.0%	.
COc1cc(/C=C/C(=O)O)cc(S(=O)(=O)Nc2ccccc2C(=O)NCc2ccco2)c1OC	.	-0.3%	.	.	.	.
COc1cccc(/C=C2\SC(=O)N(CCC(=O)NC3CCS(=O)(=O)C3)C2=O)c1 (stereo unspecified)	.	13.4%	12.0%	.	?	10.9%
COc1ccc(C(=O)Oc2ccc(C(c3c(C)[nH][nH]c3=O)c3c(C)[nH][nH]c3=O)cc2)cc1	19.9%	.	.	.	16.9µM*	.
O=C(Nc1ccncc1)c1ccccc1Cl	.	-5.5%	-1.1%	.	-10.8%	-5.1%
O=C(CCSc1ccccn1)Nc1ccc(Br)cc1	14.1µM*	?	?	-0.1%	12µM*	3.55µM*
SMILES	SMN2 splice up	ELG1 genotox	NPC1 promoter act	KinaseGlo FLuc	FLuc counter	Rab9 prom act
CCOC(=O)C1CCN(c2ncnc3c2cnn3-c2ccc(Cl)cc2)CC1	-45.6%	0.4%	1.0%	0.1%	?	-2.1%
O=S(=O)(N/N=C\c1ccc2c(c1)OCO2)c1ccc(F)cc1	.	-4.6%	-0.2%	.	-10.9%	2.9%
COc1ccc(N=Cc2[nH]c3ccccc3c2O)cc1	?	12.9%	8.5%	-19.4%	2.13µM*	?
Cc1cc(=O)n(C(C)C(=O)NCc2ccccc2Cl)c2c1c(C)nn2-c1ccccc1 (stereo unspecified)	.	.	.	.	-3.3%	.
CCC(=O)Nc1nnc(/C=C/c2ccc(OC)cc2)s1	.	14.4%	?	.	6.01µM*	?
COC(=O)C(NC(=O)CC(C)C)(Nc1nc2c(s1)CCCC2)C(F)(F)F (stereo unspecified)	-7.3%	.	.	.	-4.9%	.
CC(C)n1c2ccccc2c2nnc(SCC(=O)Nc3ccccc3C(=O)O)nc21	-19.9%	1.9%	-0.5%	2.8%	19µM*	0.7%
COc1cccc(-c2csc(N3CCN(C(=S)NCC(C)C)CC3)n2)c1	.	-3.0%	-1.4%	.	?	-4.5%
CC1CN(C(=O)CCC(=O)NCc2ccccc2)c2ccccc2O1 (stereo unspecified)	.	3.8%	0.9%	.	0.7%	2.9%
COc1ccc(NC(=S)/N=C(\N)Nc2nc(C)c3ccccc3n2)cc1	.	-10.5%	1.9%	.	9.53µM*	-6.2%
O=C(N/N=C/C=C\c1ccccc1[N+](=O)[O-])c1cc(-c2ccccc2)nc2ccccc12	0.0%	0.1%	1.7%	-7.1%	12µM*	-5.3%
O=C(NC1=NCCS1)c1ccc(Br)s1	11.2µM*	7.31µM*	3.55µM*	-2.9%	7.57µM*	3.55µM*
OC1(c2cccc(C(F)(F)F)c2)CCN(c2ccc(-c3ccccc3)nn2)CC1	?	14.3%	3.16µM*	-2.3%	-19.1%	1.41µM*
Cc1c2cnn(-c3ccccc3)c(=O)c2c(C)n1CC(=O)NCc1ccccc1	-5.0%	.	.	.	-1.4%	.
O=C(O)Cc1ccc(NC(=O)Nc2ccc(Br)cc2)cc1	.	0.0%	3.4%	-1.4%	6.75µM*	-9.7%
Cc1nn(C)c(C(=O)Sc2cccc(Cl)c2)c1[N+](=O)[O-]	.	-2.7%	-2.0%	.	-12.0%	-1.4%
COc1cccc(-c2csc(NNC(=O)c3cccs3)n2)c1	.	5.6%	-4.4%	.	?	-2.3%
CCOc1ccc2nc(N3CCCC(C(=O)Nc4ccc(OC)c(Cl)c4)C3)sc2c1 (stereo unspecified)	20µM*	.	.	.	3.01µM*	.
CSc1ncccc1C(=O)OCc1ccc(COC(=O)c2cccnc2SC)cc1	-9.5%	5.9%	-2.0%	-0.9%	5.2%	0.7%
COc1ccc(O)c(C(=O)CC(=O)c2ccccc2C)c1	.	?	?	-1.1%	?	3.16µM*
COc1ccccc1CNC(=O)c1cc(S(=O)(=O)N2CCCCC2)c[nH]1	.	-1.2%	4.9%	.	-1.2%	-5.1%
CC(C)c1ccc(NC(=O)CCCc2nc(-c3ccc(Cl)cc3)no2)cc1	.	.	.	.	-1.9%	.
CCOn1c(=O)c(-c2ccc(Br)cc2)[n+]([O-])c2ccccc21	.	-0.7%	1.3%	.	3.3%	0.3%
O=C(N/N=C/c1ccc(-c2cccc(C(F)(F)F)c2)o1)c1ccccc1O	2.7%	-4.7%	-1.7%	-1.0%	2.1%	0.2%
